Experimental data from PubChem BioAssay AID504692 (The Scripps Research Institute Molecular Screening Center, 2011).
Among all 340,000 compounds or so, about 2,000 (0.59%) were called active. The sample holds actives, similar compounds and a random draw of the others, so the mix is not that of the screen. A number with no mark means an inactive call. Rule as the data show it: active = activation mostly above about 9.5% (no sharp cut-off); inactive = mostly below about 7.6%.

What follows are compounds tested against 5-hydroxytryptamine receptor 5A (Homo sapiens) (UniProt P47898) (assay: activation of human 5-HT5A receptor – cell-based, luminescence, full-deck HTS, counter-screen for OPRM1-OPRD1 heterodimer agonist project, primary screen (AID 504692;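 also: 0% = cells with vehicle only and 100% = reference agonist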)). Conditions: HTR5A agonist assay, at 9.3 µM, active compounds read high.
Chain of 5-hydroxytryptamine receptor 5A (Homo sapiens) (P47898 whole entry, looked up): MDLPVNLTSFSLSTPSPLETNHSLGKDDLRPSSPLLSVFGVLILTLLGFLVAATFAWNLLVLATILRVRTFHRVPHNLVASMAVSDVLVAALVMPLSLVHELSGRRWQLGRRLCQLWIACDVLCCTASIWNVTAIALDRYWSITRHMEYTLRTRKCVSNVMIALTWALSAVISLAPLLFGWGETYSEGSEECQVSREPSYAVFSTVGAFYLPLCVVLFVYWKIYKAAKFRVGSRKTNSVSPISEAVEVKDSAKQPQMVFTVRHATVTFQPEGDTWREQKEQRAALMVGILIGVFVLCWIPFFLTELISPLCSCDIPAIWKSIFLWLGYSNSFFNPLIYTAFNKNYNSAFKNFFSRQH

| SMILES | activation |
| --- | --- |
| O=C(Nc1ccc2c(c1)OCO2)C1CC1(Cl)Cl (stereo unspecified) | 12.7% |
| COc1cccc(OCC(=O)Nc2ccccc2C(N)=O)c1 | 18.3% (active) |
| CCc1c(C)c2c(C)[nH]nc2oc1=O | 2.29% |
| Oc1[nH]c2ccccc2c1N=Nc1c(F)c(F)c(F)c(F)c1F | 4.3% |
| COc1ccc(CCNS(=O)(=O)c2cccc([N+](=O)[O-])c2)cc1 | 9% |
| CNC(=S)N/N=C/c1ccc(OCc2ccccc2)c(Br)c1 | 14.9% (active) |
| CCc1ccc(NC(=O)CN2C(=O)CSC2=O)cc1 | 13.7% (active) |
| Cc1cc(C)cc(C(=O)NCC(=O)OCC(=O)N2CCCCC2)c1 | -2.45% |
| O=C(COC(=O)c1cc[n+]([O-])cc1)Nc1ccc(Cl)c(C(F)(F)F)c1 | 3.73% |
| CC(C)OC(=O)c1ccc(NCc2cc(O)ccc2O)cc1Cl | 3.07% |
| C=CCOC(=O)C1=C[C@@H](c2ccc3c(c2)OCO3)C[C@@H](OCCCCO)O1 | -2.46% |
| CCC(C)OC(=O)C(C)Oc1ccc(-c2ccccc2)cc1 (stereo unspecified) | 3.02% |
| CN(c1ccccc1)S(=O)(=O)c1ccc(C(=O)N2CCN(c3ccccc3Cl)CC2)cc1 | 0.22% |
| O=C1CCCc2nn(-c3ccccc3)nc21 | -0.59% |
| O=S(=O)(NCCCCCCNS(=O)(=O)c1c(F)cccc1F)c1ccc2c(c1)OCCO2 | 2.32% |
| CC1CCN(S(=O)(=O)c2ccc3c(ccn3CC(=O)O)c2)CC1 | 9.91% (active) |
| Nc1ccc(C(=O)N2CCN(S(=O)(=O)c3ccc(Cl)cc3)CC2)cc1[N+](=O)[O-] | -1.02% |
| CC(=O)Nc1ccc(N2C(=O)C3C4CC(=O)C(c5ccccc54)C3C2=O)cc1 (stereo unspecified) | -1.72% |
| O=C(Cc1ncc(C(F)(F)F)cc1Cl)Nc1cccc(Br)c1 | -3.41% |
| O=C(CCCCCn1c(=O)[nH]c2ccccc2c1=O)NCCc1c[nH]c2ccccc12 | 12.7% (active) |
| Cc1ccc2c(c1)C(c1ccccc1)N(C(=O)c1ccc(F)cc1)CC(=O)N2 (stereo unspecified) | -1.42% |
| Cc1cc(C(=O)NNS(=O)(=O)c2ccccc2C(F)(F)F)nn1C(C)(C)C | -2.85% |
| CCNS(=O)(=O)c1ccc(NC(=O)c2cncc(Br)c2)cc1 | 0.87% |
| CCOc1ccc(NC(=O)Nc2cc(C)on2)cc1 | 14.5% (active) |
| COc1ccc(CN2CCCCC2C)cc1OC (stereo unspecified) | -0.45% |
| COc1ccc(C(=O)NC(=S)Nc2ccc(Cl)cn2)cc1OC | 0.47% |

| SMILES | activation |
| --- | --- |
| CC(=O)c1c(C)[nH]c(C(=O)OCC(=O)Nc2c(C)cccc2C)c1C | 17.5% (active) |
| O=C(C1CCCO1)N1CCN(S(=O)(=O)c2ccc(Br)cc2)CC1 (stereo unspecified) | 1.59% |
| NC(=O)c1ncn([C@@H]2O[C@H](CNCc3cnc(N4CCOCC4)s3)[C@@H](O)[C@H]2O)n1 | -1.96% |
| CCCOc1ccc(/C=N/NC(=O)C2CC2)c(OCCC)c1 | 4.85% |
| N#Cc1ccc(/C=C2\CCn3c2nc2cc(C(=O)O)ccc2c3=O)cc1 | -2.04% |
| Cc1cc(C(=O)OC(C)C(=O)Nc2cccc(S(=O)(=O)N3CCOCC3)c2)c(C)o1 (stereo unspecified) | 1.13% |
| COC(=O)COc1ccc2c(c1C)O/C(=C\c1ccco1)C2=O | -6.31% |
| CCOC(=O)c1[nH]c(C)c(C(=O)OCC(=O)N2c3ccccc3CC2C)c1C (stereo unspecified) | -1.22% |
| CCc1cc2c(NC(Cc3ccccc3)C(=O)O)ncnc2s1 (stereo unspecified) | -3.53% |
| O=C(Nn1cnnc1)c1cc(Cl)ccc1Cl | -1.93% |
| COC(=O)c1c(CCl)noc1C(=O)NC(C)C | 2.61% |
| O=S(=O)(Nc1ccccc1Br)c1cccs1 | 8.11% |
| c1ccc(-n2nc3ccccc3n2)cc1 | 15.4% (active) |
| COc1ccc(-n2nc3c(N4CCC(C(=O)NCc5ccccc5)CC4)nnc(C)c3c2C)cc1 | -1.31% |
| O=C(NCc1ccco1)/C(=C\c1cccc([N+](=O)[O-])c1)NC(=O)c1ccco1 | 0.85% |
| CCN(CC)C(=O)c1nc[nH]c1C(=O)N(C)Cc1ccccc1 | -1.14% |
| CCN(CC)S(=O)(=O)c1cccc(NC(=O)c2ccc(S(=O)(=O)N3CCCC3)cc2)c1 | 13.2% (active) |
| C/C=C/C(=O)OCC(=O)Nc1ccc(F)cc1Cl | 6.73% |
| CCc1ccccc1N1C(=O)C2C3CC(=O)C(c4ccccc43)C2C1=O (stereo unspecified) | 10.2% (active) |
| CCn1nnc(NC(=O)c2cc(Cl)c(OC)c(Cl)c2)n1 | -6.18% |
| CN(c1ccccc1)S(=O)(=O)c1cc(C(=O)OCC(=O)N2CCN(C(=O)c3ccco3)CC2)ccc1Cl | 3.06% |
| CCOC(=O)c1c(NC(=O)NC(C)(C)C)sc2c1CCN(C)C2 | -2.16% |
| COc1ccc2c(CC(=O)OCC(=O)Nc3ccccc3[N+](=O)[O-])coc2c1 | -1.41% |
| O=C(/C=C/c1cccc([N+](=O)[O-])c1)NCCSCc1ccco1 | -1.08% |
| COc1ccc(N(C(=O)c2cccnc2)S(=O)(=O)c2ccc(OC)c(OC)c2)cc1 | 6.11% |
